This is a sample that favours compounds with a hit; in the whole collection about 5.8% have one here.
ALOX12 inh: Primary qHTS assay for inhibitors of human arachidonate 12S-lipoxygenase (ALOX12): Round 2; purified 12hLO, xylenol orange hydroperoxide absorbance; Potency, µM (series often up to 108 µM), inactives show at the highest dose activity change, negative = inhibition, usual class: inhibitors; 1.1% of 580,000 active; further: on the % scale 0 is the no-effect control and ±100 the full control effect
Target sequence (P18054 whole entry, looked up): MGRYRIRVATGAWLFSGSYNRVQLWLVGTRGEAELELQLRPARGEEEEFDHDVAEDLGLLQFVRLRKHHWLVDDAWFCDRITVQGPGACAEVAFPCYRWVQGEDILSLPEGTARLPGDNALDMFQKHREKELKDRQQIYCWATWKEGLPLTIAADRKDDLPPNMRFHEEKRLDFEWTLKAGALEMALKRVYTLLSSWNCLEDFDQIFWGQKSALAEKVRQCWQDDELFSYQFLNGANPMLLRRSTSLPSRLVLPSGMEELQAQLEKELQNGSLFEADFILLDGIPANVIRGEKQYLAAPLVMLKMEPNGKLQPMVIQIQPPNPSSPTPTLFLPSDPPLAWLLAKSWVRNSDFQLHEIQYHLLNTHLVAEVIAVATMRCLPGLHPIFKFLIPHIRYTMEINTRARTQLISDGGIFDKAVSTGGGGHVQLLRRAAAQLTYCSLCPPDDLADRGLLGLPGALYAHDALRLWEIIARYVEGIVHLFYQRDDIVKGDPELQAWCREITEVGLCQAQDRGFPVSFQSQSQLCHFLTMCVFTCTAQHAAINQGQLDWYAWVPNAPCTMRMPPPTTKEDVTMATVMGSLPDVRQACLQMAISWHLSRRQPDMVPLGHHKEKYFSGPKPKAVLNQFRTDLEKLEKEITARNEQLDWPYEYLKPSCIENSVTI
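Purified human 12hLO (150 nM final) in 25 mM Hepes, 0.01% Triton X-100, pH 7.0 was preincubated 15 min at room temperature with compound. Then 40 uM arachidonic acid was added, 30 min. Hydroperoxide was read by Fe-XO absorbance ratio 573/405 nm.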
KB-V1 cytotox: qHTS assay for MDR1-selective chemotherapeutics: Primary screen using the drug-selected MDR subline cells KB-V1. KB-V1 MDR cells viability, CellTiter-Glo, 72 h. Potency, µM (series often up to 46.1 µM), actives largely listed as cytotoxic. 3.4% of 400,000 active. AID 1347076, 2019; further: on the % scale 0 is the no-effect control and ±100 the full control effect; nearly all actives have a fitted effect of over 60% in size
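In this primary screen, KB-V1 cells overexpressing P-gp are incubated with library compounds (lowest to highest concentration) for 72 h at 37 degrees C before a luminescent ATP viability read.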
PINK1 expr mod: A Quantitative High throughput Screen to Identify Chemical Modulators of PINK1 Expression. AID 624263, 2012. 0.2% of 410,000 active. Potency, µM (highest dose often 76.6 µM), inactives show at the top dose activation (PINK1 increase), usual class: activators. PINK1 immunofluorescence, high-content cytometry, 24 h; active means well fitted activation curve with a large enough effect; inconclusive means small, poorly fitted or top-dose-only effect; cell line not stated here; further: % of control where 0% means no effect; nearly all actives have a fitted effect of over 65% in size
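Stable cell line, 250 cells/well, 12 h attachment; compounds pinned at 5 concentrations, 24 h; CCCP control. Fixed with nuclear dye, primary antibodies 12 h at 10 degrees C, secondary plus cell stain; laser-scanning cytometer read.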
MCF10A rereplic: A quantitative high throughput screen for small molecules that induce DNA re-replication in MCF 10a normal breast cells. MCF 10A DNA re-replication, Hoechst nuclear intensity, 48 h. Potency, µM (highest dose often 46.1 µM), inactives show top-dose activity, positive = re-replication, usual class: activators. 2.9% of 350,000 active. AID 624296, 2012; further: % of control where 0% means no effect; nearly all actives have a fitted effect of over 50% in size
SW480 rereplic: A quantitative high throughput screen for small molecules that induce DNA re-replication in SW480 colon adenocarcinoma cells; AID 624297, 2012; 1.8% of 340,000 active; SW480 DNA re-replication, Hoechst DNA content imaging, 48 h; Potency, µM (top dose mostly 46.1 µM), without a hit: at the highest dose re-replication activation, actives largely listed as activators; further: % of control where 0% means no effect; nearly all actives have a fitted effect of over 55% in size
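Per well, 250 cells were exposed to pinned compound for 48 hr. Nuclear DNA was visualised with Hoechst (40 min, 37 C) and total object intensity recorded by fluorescence scanning.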
KB-3-1 cytotox: qHTS assay for MDR1-selective chemotherapeutics: Primary screen using the parental adenocarcinoma cell KB-3-1; KB-3-1 viability, CellTiter-Glo ATP luminescence, 72 h; 1.4% of 400,000 active; AID 1347075, 2019; Potency, µM (doses to about 46.1 µM), usual class: cytotoxic; further: on the % scale 0 is the no-effect control and ±100 the full control effect; nearly all actives have a fitted effect of over 60% in size
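Cytotoxicity in the drug-sensitive parental line KB-3-1 was scored as loss of CellTiter-Glo luminescence following 72 h incubation with compound. Values come from curve fitting of normalized concentration-response data.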
* hit, by the source's call; i = inactive; ? = inconclusive; . = not tested or not shown; ! = not active in a repeat; [ ] = remark or other dose. Unless noted, the call rests on the fitted dose curve; in most records, active means well fitted curve in the direction sought with a large enough effect; inconclusive means small, poorly fitted or top-dose-only effect, or another doubt; inactive means no such curve, though single readings can be large; an effect the other way counts as inactive or inconclusive. Potency means the concentration at half of the fitted maximal effect.

SMILES	ALOX12 inh	KB-V1 cytotox	PINK1 expr mod	MCF10A rereplic	SW480 rereplic	KB-3-1 cytotox
CN1CCC(NC(=O)c2ccc3c(c2)n(Cc2ccc(F)cc2)c(=O)c2ccnn23)CC1	20µM*	.	.	.	.	.
CCN1/C(=C2/SC(=S)N(NC(C)=O)C2=O)Sc2ccccc21	0%	i	22µM*	6%	5%	i
Cc1cc(CC(=O)O)n(C)c1C(=O)c1ccc(Cl)cc1	-5%	i	0%	30µM*!	-53%	i
Cc1cccc(Nc2nnc(SCC(O)=C(C#N)c3nc4ccccc4[nH]3)s2)c1	?	i	3%	15µM*	25%	i
Cc1ccc(C)c(NCC(=O)c2ccc(Cl)cc2)c1	35µM*	i	13%	23µM*	?	i
CCCn1c(N)c(C(=O)CSc2ncc(C(F)(F)F)cc2Cl)c(=O)[nH]c1=O	13%	?	8%	16µM*	22%	i
O=C(COC(=O)c1c(Cl)cccc1Cl)Nc1ccccc1Br	7%	18µM*	1%	?	7%	i
N#CC(C#N)=C1C=CC=CN1/C(=C\c1ccco1)C(=O)c1ccc(Cl)cc1	?	i	-3%	1.6µM*	2.6µM*	i
CCOC(=O)C(NC(=O)/C=C/c1ccccc1OC)C(=O)OCC	12%	.	.	.	.	.
COc1ccc(C(C)(O)c2nc(-c3ccoc3)cs2)cc1 (stereo unspecified)	28µM*	i	4%	.	.	i
Cc1cccc2sc(NNC(=O)c3ccc(S(=O)(=O)N4CCc5ccccc5C4)cc3)nc12	?	i	9%	?	4.1µM*	5.8µM*
Cc1ccc(C=Nc2ccc(Nc3ccccc3)cc2)s1	40µM*	.	.	.	.	.
CCCN(CCC)S(=O)(=O)c1ccc(NC(=O)Cn2cnc3c2c(=O)n(C)c(=O)n3C)cc1	4%	.	.	.	.	.
O=C(c1ccc(F)cc1)N1c2ccccc2-n2c(nc3ccccc32)C1CCc1ccccc1 (stereo unspecified)	-8%	.	.	.	.	.
COc1ccc(-c2csc(N(CCCN(C)C)C(=O)c3cccs3)n2)cc1	-13%	7.3µM*	-8%[38.3 µM]	14%	16%	i
NC(N)=N/N=C/c1ccc(Cl)c(Cl)c1	?	21µM*	-2%	?	?	16µM*
CCC(=O)N1Cc2ccccc2CC2(CCN(CCc3ccc(C)cc3)CC2)C1	35µM*	.	.	.	.	.
O=c1c2cnn(-c3ccccc3)c2ncn1CCc1ccccc1	0%	i	4%	15%	235%	i
CCC(COC(=O)Nc1cccc(C)c1)NC(=O)OCC(C)C (stereo unspecified)	422%	3.7µM*	2%	4%	-4%	i
COc1ccc(/C=C2\N=C(SC)SC2=O)c(OC)c1	-25%	.	.	.	.	.
O=C(Nc1ccccc1)C1=C[C@@H](C2CC2)C[C@@H](OCCCCO)O1	0%	7.3µM*	3%	-8%	-11%	i
COc1ccc(C2NN=C(c3ccc(C)cc3)S2)cc1 (stereo unspecified)	-23%	i	7%	0%	-13%	i
Cc1ccc(S(=O)(=O)c2ccc([N+](=O)[O-])o2)cc1	-17%	13µM*	-5%	?	?	?
Cc1ccc(N2C(=O)CSC23C(=O)N(CC(=O)Nc2ccccc2F)c2ccccc23)cc1C (stereo unspecified)	-10%	?	7%	.	.	i
CC(OC(=O)c1ccc(-c2ccc(O)cc2)cc1)C(=O)NC1CCCCC1C (stereo unspecified)	-10%	16µM*	12%	17%	8%	?
SMILES	ALOX12 inh	KB-V1 cytotox	PINK1 expr mod	MCF10A rereplic	SW480 rereplic	KB-3-1 cytotox
Cc1ccc(COn2c(-c3ccc(Cl)cc3)nc3ccc([N+](=O)[O-])cc32)cc1	?	i	?	?	-5%	i
COc1cc(CN2CCc3nc(N4CCN(c5ccccn5)CC4)ncc3C2)cc(OC)c1OC	-2%	?	1%	.	.	?
COc1ccc(-c2nc(COC(=O)C3(O)CCCCC3)cs2)cc1	15%	.	.	.	.	.
Cc1ccc(-n2ncc3c(NCCCc4ccccc4)ncnc32)cc1	-24%	i	9%	.	.	i
COc1ccc(CCCc2nnc(SCC(=O)Nc3cccc(C)c3)o2)cc1C	?	i	12%	.	.	i
CCNC(=O)CNC(=O)c1cc(Br)ccc1F	5%	.	.	.	.	.
CCCn1c(-c2ccc(Cl)cc2)nc2c(=O)n(C)c(=O)[nH]c21	4%	.	.	.	.	.
CCOC(=O)c1ccc(Nc2nc(-c3cccnc3)nc3ccccc23)cc1	-13%	i	-2%	18µM*	?	i
CCCN(CCC)CCN1C(=O)C2C(C(=O)Nc3cccc(SC)c3)C3C=CC2(O3)C1C(=O)NC1CCCCC1 (stereo unspecified)	7%	i	2%	-8%	?	i
Cc1nn(-c2ccccc2)c2nc(=O)n(-c3ccccc3)cc12	0%	i	-1%	0%[9.22 µM]	-12%	i
CN(CC(=O)Nc1ccc(Cl)c(C(F)(F)F)c1)C(=O)c1ccc(S(=O)(=O)N2CCOCC2)cc1	19%	?	9%	5.8µM*	?	8.2µM*
O=C(C1CCCCC1)N1CCN(C2CCN(Cc3cccnc3)C2=O)CC1 (stereo unspecified)	25%	.	.	.	.	.
CCOc1ccc2c(c1)cc(C(=O)NCc1ccco1)n2C	18µM*	.	.	.	.	.
COc1ccc(-c2noc(CCC(=O)NCCCN3CCN(c4ccccc4F)CC3)n2)cc1	-2%	i	2%	23%	-8%	i
Cc1ccc(C)c(N2CCN(C(=O)c3cc4sccc4n3C)CC2)c1	-7%	?	?	?	-3%	?
CC(C)Cc1nc2cccnc2n1C1CCN(S(=O)(=O)c2ccc(Br)s2)CC1	-18%	.	.	.	.	.
CCn1c(CC2C(=O)N(C(C)C)c3ccccc32)nc2ccccc2c1=O (stereo unspecified)	1%	.	.	.	.	.
COc1ccc(NC(=O)N2CCCC(c3noc(COc4ccccc4F)n3)C2)c(C)c1 (stereo unspecified)	8%	.	.	.	.	.
CCN1CCN(CCCNC(=O)c2ccc3c(c2)N(Cc2ccc(C)cc2)CCS3)CC1	.	i	-1%	15%	15µM*	?
O=C1NC2(CCN(C(=O)c3ccccc3F)C2)Oc2ccccc21 (stereo unspecified)	74%[176 µM]	.	.	.	.	.
Cc1ccc(CS(=O)(=O)c2ncc(Cl)c(C(=O)Nc3nnc(C(C)C)s3)n2)cc1	-6%	?	-1%	?	6%	?
Cc1ccc2nc3c(cc2c1)c(C)nn3-c1ccccc1	-2%	i	7%	?	7.3µM*	i
O=C(Nc1cc(Cl)ccc1Cl)N1CCN(C(=O)Nc2cc(Cl)ccc2Cl)CC1	-3%	15µM*	1%	11%	9%	i
